{"source": "ChEMBL document CHEMBL2218924", "about": "“A broad activity screen in support of a chemogenomic map for kinase signalling research and drug discovery” (Biochem J, 2013)", "key": {"[1]": {"molecular_target": "T1, Ephrin type-B receptor 1 (Homo sapiens) (UniProt P54762)", "T1 sequence (whole entry)": "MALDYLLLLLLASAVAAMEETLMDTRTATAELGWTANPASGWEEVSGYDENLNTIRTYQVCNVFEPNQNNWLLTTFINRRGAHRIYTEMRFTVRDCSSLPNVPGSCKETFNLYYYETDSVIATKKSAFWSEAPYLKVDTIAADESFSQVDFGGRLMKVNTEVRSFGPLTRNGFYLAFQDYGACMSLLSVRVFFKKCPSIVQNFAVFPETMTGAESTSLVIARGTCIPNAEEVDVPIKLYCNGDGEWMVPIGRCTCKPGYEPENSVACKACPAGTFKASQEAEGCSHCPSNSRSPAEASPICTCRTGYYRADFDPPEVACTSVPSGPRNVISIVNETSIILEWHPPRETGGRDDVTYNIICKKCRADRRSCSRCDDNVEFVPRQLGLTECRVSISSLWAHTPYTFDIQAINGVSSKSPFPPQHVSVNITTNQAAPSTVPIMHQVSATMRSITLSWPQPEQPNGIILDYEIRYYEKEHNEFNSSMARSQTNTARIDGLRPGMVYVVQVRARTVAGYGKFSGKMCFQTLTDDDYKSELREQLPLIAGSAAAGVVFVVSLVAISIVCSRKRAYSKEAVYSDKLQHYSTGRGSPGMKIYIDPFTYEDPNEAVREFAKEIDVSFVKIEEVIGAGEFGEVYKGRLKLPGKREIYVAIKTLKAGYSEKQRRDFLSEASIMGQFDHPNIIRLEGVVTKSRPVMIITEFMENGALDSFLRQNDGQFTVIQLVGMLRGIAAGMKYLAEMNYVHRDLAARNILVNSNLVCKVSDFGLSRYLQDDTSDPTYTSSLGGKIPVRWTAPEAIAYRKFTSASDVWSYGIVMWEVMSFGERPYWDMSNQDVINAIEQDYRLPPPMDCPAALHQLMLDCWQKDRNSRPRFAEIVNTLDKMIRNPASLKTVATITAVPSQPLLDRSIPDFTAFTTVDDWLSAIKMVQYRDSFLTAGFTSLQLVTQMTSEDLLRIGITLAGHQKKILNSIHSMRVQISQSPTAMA", "details": "at 10 µM; call rule not given here"}, "[2]": {"molecular_target": "T2, Ephrin type-B receptor 2 (Homo sapiens) (UniProt P29323)", "T2 sequence (whole entry)": "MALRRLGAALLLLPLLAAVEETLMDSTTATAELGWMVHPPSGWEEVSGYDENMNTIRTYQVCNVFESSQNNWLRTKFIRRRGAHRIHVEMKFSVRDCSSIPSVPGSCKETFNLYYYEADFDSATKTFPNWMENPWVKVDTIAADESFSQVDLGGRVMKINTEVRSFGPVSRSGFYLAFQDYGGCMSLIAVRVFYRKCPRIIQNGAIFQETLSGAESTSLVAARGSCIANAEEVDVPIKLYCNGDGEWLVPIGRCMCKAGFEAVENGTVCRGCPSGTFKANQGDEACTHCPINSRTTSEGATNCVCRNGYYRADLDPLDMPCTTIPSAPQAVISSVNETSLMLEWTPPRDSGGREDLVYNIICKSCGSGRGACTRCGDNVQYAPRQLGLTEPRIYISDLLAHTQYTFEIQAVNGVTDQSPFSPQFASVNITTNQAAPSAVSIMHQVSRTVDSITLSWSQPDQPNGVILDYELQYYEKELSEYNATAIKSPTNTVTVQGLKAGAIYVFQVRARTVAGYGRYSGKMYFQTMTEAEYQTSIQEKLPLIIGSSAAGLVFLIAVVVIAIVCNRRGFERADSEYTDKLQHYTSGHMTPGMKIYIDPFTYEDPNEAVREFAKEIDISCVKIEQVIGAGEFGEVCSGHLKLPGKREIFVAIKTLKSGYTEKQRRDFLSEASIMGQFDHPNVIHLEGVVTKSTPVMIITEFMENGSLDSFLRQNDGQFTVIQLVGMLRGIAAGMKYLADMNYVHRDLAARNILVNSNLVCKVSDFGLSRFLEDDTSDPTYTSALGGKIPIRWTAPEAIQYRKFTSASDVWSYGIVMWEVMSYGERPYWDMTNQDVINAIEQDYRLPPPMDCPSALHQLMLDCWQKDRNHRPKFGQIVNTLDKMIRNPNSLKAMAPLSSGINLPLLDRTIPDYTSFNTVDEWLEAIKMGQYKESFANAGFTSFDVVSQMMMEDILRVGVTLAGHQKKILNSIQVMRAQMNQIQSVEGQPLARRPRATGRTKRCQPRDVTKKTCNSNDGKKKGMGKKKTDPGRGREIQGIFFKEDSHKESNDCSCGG", "details": "at 1 µM"}, "[3]": {"molecular_target": "T2, Ephrin type-B receptor 2 (Homo sapiens)", "details": "at 10 µM"}, "[4]": {"molecular_target": "T3, Ephrin type-B receptor 3 (Homo sapiens) (UniProt P54753)", "T3 sequence (whole entry)": "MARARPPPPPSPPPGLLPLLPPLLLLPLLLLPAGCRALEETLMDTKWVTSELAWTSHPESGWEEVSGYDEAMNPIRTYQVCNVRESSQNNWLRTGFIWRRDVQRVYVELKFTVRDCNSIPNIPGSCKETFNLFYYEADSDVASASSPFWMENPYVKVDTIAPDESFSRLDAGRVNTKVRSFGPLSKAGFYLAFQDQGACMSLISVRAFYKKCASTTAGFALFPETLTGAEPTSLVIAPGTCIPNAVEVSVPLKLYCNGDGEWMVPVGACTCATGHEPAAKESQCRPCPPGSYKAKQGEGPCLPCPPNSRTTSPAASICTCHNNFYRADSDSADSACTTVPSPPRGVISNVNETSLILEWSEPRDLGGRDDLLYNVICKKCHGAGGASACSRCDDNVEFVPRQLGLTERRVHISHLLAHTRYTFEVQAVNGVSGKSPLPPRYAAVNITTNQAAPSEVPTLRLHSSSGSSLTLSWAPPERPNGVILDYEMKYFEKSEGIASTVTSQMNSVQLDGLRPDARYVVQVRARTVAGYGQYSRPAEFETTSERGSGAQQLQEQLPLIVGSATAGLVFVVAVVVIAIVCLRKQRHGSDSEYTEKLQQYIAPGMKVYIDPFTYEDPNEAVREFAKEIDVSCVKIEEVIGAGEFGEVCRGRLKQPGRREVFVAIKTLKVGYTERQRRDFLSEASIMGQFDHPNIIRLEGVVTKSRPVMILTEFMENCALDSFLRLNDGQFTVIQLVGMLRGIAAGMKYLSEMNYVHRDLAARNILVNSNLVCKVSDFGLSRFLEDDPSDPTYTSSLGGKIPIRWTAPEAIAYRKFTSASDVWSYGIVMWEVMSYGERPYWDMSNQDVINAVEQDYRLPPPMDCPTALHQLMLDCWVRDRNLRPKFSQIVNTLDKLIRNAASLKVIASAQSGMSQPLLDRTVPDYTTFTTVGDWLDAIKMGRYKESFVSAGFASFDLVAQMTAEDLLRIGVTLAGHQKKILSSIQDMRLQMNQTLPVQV", "details": "at 1 µM"}, "[5]": {"molecular_target": "T3, Ephrin type-B receptor 3 (Homo sapiens)", "details": "at 10 µM"}, "[6]": {"molecular_target": "T4, Ephrin type-B receptor 4 (Homo sapiens) (UniProt P54760)", "T4 sequence (whole entry)": "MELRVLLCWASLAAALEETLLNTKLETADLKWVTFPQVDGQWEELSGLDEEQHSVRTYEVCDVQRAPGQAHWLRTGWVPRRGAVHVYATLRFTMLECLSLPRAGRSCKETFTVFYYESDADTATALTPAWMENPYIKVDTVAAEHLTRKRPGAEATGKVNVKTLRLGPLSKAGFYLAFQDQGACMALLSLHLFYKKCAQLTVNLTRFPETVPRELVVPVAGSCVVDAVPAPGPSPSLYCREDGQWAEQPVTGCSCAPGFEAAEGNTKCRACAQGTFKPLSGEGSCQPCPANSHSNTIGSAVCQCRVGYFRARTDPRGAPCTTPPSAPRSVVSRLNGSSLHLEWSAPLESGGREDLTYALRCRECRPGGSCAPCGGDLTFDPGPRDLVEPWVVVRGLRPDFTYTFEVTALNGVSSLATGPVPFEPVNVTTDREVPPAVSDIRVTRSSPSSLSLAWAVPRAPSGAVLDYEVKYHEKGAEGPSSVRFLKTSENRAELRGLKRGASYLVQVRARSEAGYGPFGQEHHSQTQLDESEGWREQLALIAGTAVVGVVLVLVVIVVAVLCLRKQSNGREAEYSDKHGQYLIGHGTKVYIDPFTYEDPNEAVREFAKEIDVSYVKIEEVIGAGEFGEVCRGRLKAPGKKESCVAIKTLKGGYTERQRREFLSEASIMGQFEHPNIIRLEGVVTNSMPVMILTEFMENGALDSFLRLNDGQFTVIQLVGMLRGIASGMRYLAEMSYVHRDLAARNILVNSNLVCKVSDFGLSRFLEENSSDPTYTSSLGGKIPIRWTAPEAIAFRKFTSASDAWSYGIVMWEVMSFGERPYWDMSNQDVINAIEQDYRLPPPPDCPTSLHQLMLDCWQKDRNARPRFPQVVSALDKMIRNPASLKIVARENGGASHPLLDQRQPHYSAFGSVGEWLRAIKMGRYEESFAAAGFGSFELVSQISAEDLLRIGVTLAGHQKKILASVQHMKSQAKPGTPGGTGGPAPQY", "details": "at 1 µM"}, "[7]": {"molecular_target": "T4, Ephrin type-B receptor 4 (Homo sapiens)", "details": "at 10 µM"}, "[8]": {"molecular_target": "Receptor tyrosine-protein kinase erbB-4 (Homo sapiens) (UniProt Q15303)", "sequence (Q15303 whole entry)": "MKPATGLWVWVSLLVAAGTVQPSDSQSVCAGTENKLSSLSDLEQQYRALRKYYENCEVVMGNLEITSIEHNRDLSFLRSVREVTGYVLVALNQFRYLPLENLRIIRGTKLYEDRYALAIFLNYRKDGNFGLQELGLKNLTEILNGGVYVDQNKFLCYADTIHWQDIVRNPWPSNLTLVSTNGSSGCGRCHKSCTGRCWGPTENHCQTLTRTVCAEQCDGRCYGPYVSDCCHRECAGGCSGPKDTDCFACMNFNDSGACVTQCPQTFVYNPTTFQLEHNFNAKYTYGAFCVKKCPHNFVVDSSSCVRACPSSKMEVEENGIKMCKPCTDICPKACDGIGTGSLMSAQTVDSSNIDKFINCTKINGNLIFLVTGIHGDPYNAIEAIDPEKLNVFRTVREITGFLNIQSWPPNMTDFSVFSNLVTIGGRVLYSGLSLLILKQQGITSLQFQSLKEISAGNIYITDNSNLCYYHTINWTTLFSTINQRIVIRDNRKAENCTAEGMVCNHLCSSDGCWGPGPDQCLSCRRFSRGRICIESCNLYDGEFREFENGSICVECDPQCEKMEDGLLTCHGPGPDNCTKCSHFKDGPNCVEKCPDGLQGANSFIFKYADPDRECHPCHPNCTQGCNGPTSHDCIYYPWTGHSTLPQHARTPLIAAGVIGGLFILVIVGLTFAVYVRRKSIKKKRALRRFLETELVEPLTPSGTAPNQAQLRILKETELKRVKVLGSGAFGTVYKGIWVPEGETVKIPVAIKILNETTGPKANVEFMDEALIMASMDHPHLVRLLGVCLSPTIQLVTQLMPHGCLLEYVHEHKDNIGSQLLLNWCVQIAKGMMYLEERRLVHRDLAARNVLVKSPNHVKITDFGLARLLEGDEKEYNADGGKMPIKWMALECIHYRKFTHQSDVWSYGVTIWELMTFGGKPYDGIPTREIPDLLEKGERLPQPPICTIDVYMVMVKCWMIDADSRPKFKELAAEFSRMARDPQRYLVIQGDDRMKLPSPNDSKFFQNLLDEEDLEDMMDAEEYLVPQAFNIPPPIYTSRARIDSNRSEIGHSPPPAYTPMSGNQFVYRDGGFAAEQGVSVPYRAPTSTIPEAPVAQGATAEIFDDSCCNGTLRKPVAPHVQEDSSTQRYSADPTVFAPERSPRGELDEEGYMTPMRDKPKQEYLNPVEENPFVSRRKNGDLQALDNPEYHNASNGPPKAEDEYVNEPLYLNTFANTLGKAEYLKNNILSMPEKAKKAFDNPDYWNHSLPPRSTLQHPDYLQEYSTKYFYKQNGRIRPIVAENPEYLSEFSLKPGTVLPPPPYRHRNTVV", "details": "at 1 µM"}, "[9]": {"molecular_target": "Receptor tyrosine-protein kinase erbB-4 (Homo sapiens) (UniProt Q15303)", "details": "at 10 µM"}, "[10]": {"molecular_target": "Focal adhesion kinase 1 (Homo sapiens) (UniProt Q05397)", "sequence (Q05397 2-1052 limits assumed)": "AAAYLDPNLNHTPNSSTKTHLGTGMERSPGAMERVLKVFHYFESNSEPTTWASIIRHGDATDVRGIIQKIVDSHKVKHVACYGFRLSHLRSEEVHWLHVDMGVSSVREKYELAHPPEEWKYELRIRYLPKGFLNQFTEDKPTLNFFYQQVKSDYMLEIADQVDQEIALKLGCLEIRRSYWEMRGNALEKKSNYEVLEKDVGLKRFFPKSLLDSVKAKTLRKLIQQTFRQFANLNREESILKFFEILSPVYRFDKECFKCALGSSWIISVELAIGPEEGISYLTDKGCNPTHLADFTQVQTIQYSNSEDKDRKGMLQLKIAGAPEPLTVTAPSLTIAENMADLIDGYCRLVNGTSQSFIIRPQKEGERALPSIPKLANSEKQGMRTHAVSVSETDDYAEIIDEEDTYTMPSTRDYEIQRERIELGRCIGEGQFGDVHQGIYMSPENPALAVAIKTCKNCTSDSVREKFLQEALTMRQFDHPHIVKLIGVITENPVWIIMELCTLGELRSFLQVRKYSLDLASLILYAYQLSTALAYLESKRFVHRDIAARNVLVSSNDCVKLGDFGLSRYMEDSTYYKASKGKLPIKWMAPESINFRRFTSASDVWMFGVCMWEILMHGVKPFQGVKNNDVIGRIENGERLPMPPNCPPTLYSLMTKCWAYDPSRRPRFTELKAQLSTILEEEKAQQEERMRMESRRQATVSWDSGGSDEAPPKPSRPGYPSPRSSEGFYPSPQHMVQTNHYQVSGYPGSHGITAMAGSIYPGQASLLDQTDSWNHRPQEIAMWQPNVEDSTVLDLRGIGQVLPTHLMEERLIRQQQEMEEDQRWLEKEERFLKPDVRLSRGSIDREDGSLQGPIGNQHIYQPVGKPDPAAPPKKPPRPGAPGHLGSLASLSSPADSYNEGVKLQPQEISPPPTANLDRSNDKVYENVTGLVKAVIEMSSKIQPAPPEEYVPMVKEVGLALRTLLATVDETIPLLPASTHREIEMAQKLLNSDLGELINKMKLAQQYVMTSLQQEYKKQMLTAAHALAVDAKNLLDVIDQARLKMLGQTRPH", "details": "at 1 µM"}}}
{"molecule": "COc1ccc(CNc2nc(N(CCO)CCO)nc3c2ncn3C(C)C)cc1", "values": [{"measurement": "residual activity", "setting": "[1]", "result": 77, "unit": "%"}, {"measurement": "residual activity", "setting": "[2]", "result": 113, "unit": "%"}, {"measurement": "residual activity", "setting": "[3]", "result": 106, "unit": "%"}, {"measurement": "residual activity", "setting": "[4]", "result": "113% (inactive)"}, {"measurement": "residual activity", "setting": "[5]", "result": 107, "unit": "%"}, {"measurement": "residual activity", "setting": "[6]", "result": 87, "unit": "%"}, {"measurement": "residual activity", "setting": "[7]", "result": 77, "unit": "%"}, {"measurement": "residual activity", "setting": "[8]", "result": 91, "unit": "%"}, {"measurement": "residual activity", "setting": "[9]", "result": 101, "unit": "%"}, {"measurement": "residual activity", "setting": "[10]", "result": 91, "unit": "%"}]}
